Source: PubChem
Vaccinia Venus: qHTS for Stage-Specific Inhibitors of Vaccinia Orthopoxvirus: Venus Reporter Primary qHTS | Vaccinia virus Venus reporter expression, fluorescence | Potency, µM (highest dose often 36.5 µM), actives largely listed as inhibitors | actives 0.46% (n = 330,000) | AID 720580, 2013; calls by dose curve; tested in A549 cells; also: nearly all actives have a fitted effect of over 30% in size
Lassa entry inh: qHTS for Inhibitors of binding or entry into cells for Lassa Virus | Lassa virus pseudotype entry inhibition, cell reporter | Potency, µM (titrated, usually from 37.9 µM), actives largely listed as inhibitors | actives 1.2% (n = 300,000); calls by dose curve; tested in HEK293 cells; also: nearly all actives have a fitted effect of over 50% in size
FMDV inh: High Throughput Screening for Foot and Mouth Disease Virus Antivirals | FMDV antiviral cell-based qHTS | Potency, µM (titrated, usually from 57.9 µM), most hits filed as inhibitors | actives 1.2% (n = 410,000) | AID 1159524, 2015; calls by dose curve; tested in HEK293T cells; also: read-out not given here; nearly all actives have a fitted effect of over 45% in size
HCMV inh: qHTS Assay for inhibitors of the human cytomegalovirus (HCMV); HFF cells, HCMV-luciferase reporter, 72 h; hits give low values; activity change, negative = inhibition, % at 57.5 µM; actives 4.5% (n = 410,000); AID 1259415, 2018; in the data active = activity change below about -60%; inconclusive = no clear call, values can overlap the other calls; inactive = above about -39%
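Human foreskin fibroblasts infected with luciferase-reporter HCMV at MOI 1 PFU/cell, compounds at two doses. Luciferase measured 72 h post infection; normalized to buffer-only basal and Salinomycin (10uM) controls.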
Marburg entry inh: qHTS for inhibitors of binding or entry into cells for Marburg Virus; Marburg virus pseudotyped entry inhibition, cell reporter; Potency, µM (doses to about 37.8 µM), most hits filed as inhibitors; actives 1.8% (n = 300,000); calls by dose curve; tested in HEK293 cells
VACV mCherry inh: qHTS for Stage-Specific Inhibitors of Vaccinia Orthopoxvirus: mCherry Reporter Primary qHTS; Vaccinia virus mCherry reporter infection, fluorescence; Potency, µM (doses to about 36.5 µM), hits mostly inhibitors; actives 0.63% (n = 310,000); AID 720579, 2013; calls by dose curve; tested in A549 cells; also: nearly all actives have a fitted effect of over 35% in size
Of the large screens only hits and unclear results are named; the others gave an inactive call; ! = a repeat was not active. Most compounds without a hit are left out; they make up all but 6.5% or so of the library.

COc1ccc(CCC(=O)NC2CCCN(Cc3ccc(Cl)cc3)C2)cc1OC (stereo unspecified)	none (no result: Vaccinia Venus, Lassa entry inh, Marburg entry inh, VACV mCherry inh)
Cc1cc(N2CCN(c3ccccc3)CC2)nc(-c2ccccc2)n1	Lassa entry inh inconclusive
CCc1ccc(-c2cn3nc(C)c(C)nc3n2)cc1	Lassa entry inh inconclusive, HCMV inh -87, Marburg entry inh 2.1µM (no result: Vaccinia Venus, VACV mCherry inh)
COc1ccc(-c2nc3nc(C)cc(N4CCN(c5cccc(C(F)(F)F)c5)CC4)n3n2)cc1	Lassa entry inh inconclusive
CCCCN(C)CC(O)Cn1cc(/C=C/C(=O)c2ccc(Br)cc2)c2ccccc21 (stereo unspecified)	Lassa entry inh inconclusive, HCMV inh -107.0, Marburg entry inh inconclusive
COc1ccccc1C(=O)Nc1cccc(C(=O)OCc2cc(=O)n3ccsc3n2)c1	none (no result: Marburg entry inh)
CC(=O)OC1CC(OC2C(O)CC(OC3C(O)CC(OC4CCC5(C)C(CCC6C5CC(O)C5(C)C(C7=CC(=O)OC7)CCC65O)C4)OC3C)OC2C)OC(C)C1OC1OC(CO)C(O)C(O)C1O (stereo unspecified)	Vaccinia Venus 0.891µM, FMDV inh inconclusive, HCMV inh -100.1, VACV mCherry inh 2.51µM (no result: Lassa entry inh, Marburg entry inh)
Cc1ccc(NS(=O)(=O)c2ccc3c(c2)CC(C)N3C(=O)C2CCC2)cc1Cl (stereo unspecified)	HCMV inh -76 (no result: Marburg entry inh)
COc1ccc(S(=O)(=O)N2CCCC2CNC(=O)C(=O)Nc2ccc(C)cc2)cc1 (stereo unspecified)	Lassa entry inh inconclusive, HCMV inh inconclusive, Marburg entry inh inconclusive, VACV mCherry inh inconclusive
CC1CN(CC(=O)Nc2cccc(C(=O)Nc3cccc(C(F)(F)F)c3)c2)CC(C)O1 (stereo unspecified)	Vaccinia Venus inconclusive, Lassa entry inh inconclusive, FMDV inh inconclusive, Marburg entry inh inconclusive
CCOc1ccc(C(=O)Nc2cc(C)on2)cc1	Lassa entry inh inconclusive, Marburg entry inh inconclusive (no result: Vaccinia Venus, VACV mCherry inh)
O=C1NC2C3CC(c4ccccc43)C12 (stereo unspecified)	HCMV inh -70 (no result: Lassa entry inh, Marburg entry inh)
CCOC(=O)C1(CCc2ccccc2)CCN(Cc2ccc(OC)cc2)CC1	Lassa entry inh inconclusive, Marburg entry inh inconclusive
C=C1CCC[C@]2(C)C[C@H]3OC(=O)C(CNCCN(CC)CC)[C@H]3CC12 (stereo partly specified)	Vaccinia Venus 3.2µM, Lassa entry inh inconclusive, Marburg entry inh inconclusive, VACV mCherry inh 4µM
O=S(=O)(NCc1ccccc1)NCc1ccccc1F	none
Cc1ccc(C)n1C1C(=O)N(Cc2ccc(C(F)(F)F)cc2)c2ccc(OC(F)(F)F)cc21 (stereo unspecified)	none (no result: Vaccinia Venus, Lassa entry inh, FMDV inh, Marburg entry inh, VACV mCherry inh)
COc1ccc(NC(=O)CCc2nnc3n(Cc4ccccc4Cl)c(=O)c4ccccc4n23)cc1	none (no result: Lassa entry inh)
O=C(NC(C(=O)N/N=C/c1cc([N+](=O)[O-])ccc1O)c1n[nH]c(=O)c2ccccc12)c1ccccc1 (stereo unspecified)	HCMV inh -89
CCCC[n+]1c2ccccc2cc2ccccc21	Vaccinia Venus inconclusive, FMDV inh 28µM, HCMV inh inconclusive (no result: Lassa entry inh, Marburg entry inh)
CCOC(=O)/C(=N/Nc1ccc(C)cc1)S(=O)(=O)c1ccc(Cl)cc1	Marburg entry inh inconclusive
O=C(CSc1ncc2c(n1)-c1ccccc1N(Cc1ccc(F)cc1)S2(=O)=O)NCc1ccccc1	none (no result: Marburg entry inh)
COc1ccccc1N1CCN(C(=O)C2CCCN(S(=O)(=O)c3ccc4c(c3)oc(=O)n4C)C2)CC1 (stereo unspecified)	Lassa entry inh inconclusive, FMDV inh 25µM, HCMV inh -60!, Marburg entry inh inconclusive
Cc1ccc(Oc2nc3c(c(=O)n(Cc4ccccc4Cl)c(=O)n3C)n2C)cc1C	Vaccinia Venus inconclusive, VACV mCherry inh inconclusive
C/C(=N\NC(=O)Cc1ccccc1)c1cccs1	none (no result: FMDV inh)
CCCCNC(=O)N1CCCN(c2ccc(C#N)cn2)CC1	HCMV inh -65 (no result: Vaccinia Venus, Lassa entry inh, VACV mCherry inh)
COc1cc(-c2nc(C(N)=O)c3c(n2)n(-c2cccc(C)c2)c(=O)n3C)cc(OC)c1OC	none (no result: Marburg entry inh)
CC1(C)OC(=O)C(=NNc2ccc(C(=O)O)cc2)C(=O)O1	HCMV inh -90
CCN(CC)c1ccc(Nc2nc(N3CCOCC3)c3ccccc3n2)cc1	Lassa entry inh 18µM, FMDV inh inconclusive, HCMV inh -96, Marburg entry inh inconclusive (no result: Vaccinia Venus, VACV mCherry inh)
O=c1cc(-c2ccncc2)oc2c1ccc1ccccc12	HCMV inh -79, Marburg entry inh inconclusive
C=CCS(=O)(=O)c1nc2ccccc2s1	Vaccinia Venus inconclusive, Lassa entry inh inconclusive, FMDV inh inconclusive, HCMV inh -97.2 (no result: VACV mCherry inh)
CNC(=O)c1nnsc1S(=O)(=O)c1ccc(Cl)cc1	Vaccinia Venus inconclusive, Lassa entry inh inconclusive, FMDV inh inconclusive, HCMV inh -94, Marburg entry inh 2.8µM, VACV mCherry inh inconclusive
NC(=O)C1CCN(c2csc3ccc(F)cc3c2=O)CC1	none (no result: Marburg entry inh)
Cc1ccccc1CN(CC(=O)Nc1cccc([N+](=O)[O-])c1)S(=O)(=O)c1ccc(Cl)cc1	Vaccinia Venus inconclusive, Lassa entry inh inconclusive, FMDV inh 40µM, Marburg entry inh inconclusive, VACV mCherry inh inconclusive
Cc1ccc(-n2nc3c(=O)n(C(C)C(=O)O)nc(C)c3c2C)cc1 (stereo unspecified)	none
Cc1ccc(SCC(=O)NC2CCS(=O)(=O)C2)cc1 (stereo unspecified)	HCMV inh -65
Cc1cc(C(=O)CSc2nc(N)cc(=O)[nH]2)c(C)n1-c1ccc(OC(F)F)cc1	Vaccinia Venus inconclusive, Lassa entry inh inconclusive, FMDV inh 3.5µM, HCMV inh -106, Marburg entry inh inconclusive, VACV mCherry inh inconclusive
O=C(Nc1cccc2ccccc12)OC1C=CS(=O)(=O)C1 (stereo unspecified)	Vaccinia Venus inconclusive, HCMV inh -70, VACV mCherry inh 11µM
CCOC(=O)c1ccc(N2C(=O)c3n[nH]c(-c4ccco4)c3C2c2cccc([N+](=O)[O-])c2)cc1 (stereo unspecified)	Vaccinia Venus inconclusive, Lassa entry inh inconclusive, FMDV inh 35µM, Marburg entry inh 5µM, VACV mCherry inh inconclusive
COc1ccc(-c2cc(=O)c3cc(OC)ccc3o2)cc1	none (no result: Lassa entry inh, Marburg entry inh)
CC1CCCN(S(=O)(=O)c2ccc(NC(=O)C3CCN(C(=O)c4ccco4)CC3)cc2)C1 (stereo unspecified)	HCMV inh -60
Cc1ccc(-n2ncc3c(=O)[nH]c(SC(C)C)nc32)cc1	HCMV inh -96
COc1ccc(-c2n[nH]c3c2C(c2ccc(Cl)cc2Cl)NC3=O)cc1 (stereo unspecified)	Vaccinia Venus inconclusive, Lassa entry inh inconclusive, FMDV inh inconclusive, VACV mCherry inh inconclusive
Cc1ccc(CCNC(=O)C(C)n2nc(C)c3c(C)n(-c4ccccc4)nc3c2=O)cc1 (stereo unspecified)	none
Cc1ccc(-c2noc(-c3ccc(N4CCN(C)CC4)c([N+](=O)[O-])c3)n2)cc1	HCMV inh inconclusive
O=C(NCc1ccccc1)c1ccc(-c2ccc(F)cc2)o1	Lassa entry inh 6.5µM (no result: Vaccinia Venus, VACV mCherry inh)
COc1ccccc1-c1cc2c(Nc3cccc(S(C)(=O)=O)c3)nccc2[nH]1	none (no result: Vaccinia Venus, Lassa entry inh, FMDV inh, Marburg entry inh, VACV mCherry inh)
O=C1NC2(CCCCC2)N=C1c1ccc(Br)cc1	none
CCc1ccc(CN(Cc2ccco2)c2cnc(S(C)(=O)=O)nc2C(=O)Nc2c(C)cccc2C)cc1	Marburg entry inh inconclusive
Cc1ccc(NC(=O)c2ccc(-c3nn(C)c(=O)c4ccccc34)cc2)cc1	FMDV inh inconclusive (no result: Vaccinia Venus, VACV mCherry inh)
